Where “and” joins values, the source holds several entries; their conditions need not be identical. Equal entries are not always repeated. Results filed as inconclusive are left out. A call without a number means that no potency is given here. A number with no mark means an inactive call. Calls of active or inactive are those of the source. Calls come from the whole dose curve; as a rule, active = well fitted inhibition curve with a large enough effect in the signal ratio in the repeat runs (not every such curve was filed as active); inconclusive = weak or mixed curves, or effect the other way; inactive = no such curve, though single readings can be large or run the other way; the % refers to the signal ratio.
The compounds below were run against Androgen receptor (Homo sapiens) (UniProt P10275) (assay: qHTS assay to identify small molecule antagonists of the androgen receptor (AR) signaling pathway (AID 743035)). Conditions: HEK293 AR-UAS-bla, R1881-stimulated, beta-lactamase FRET, 16 h; series mostly up to 58.5 µM.
Androgen receptor (Homo sapiens), sequence (P10275 whole entry, looked up): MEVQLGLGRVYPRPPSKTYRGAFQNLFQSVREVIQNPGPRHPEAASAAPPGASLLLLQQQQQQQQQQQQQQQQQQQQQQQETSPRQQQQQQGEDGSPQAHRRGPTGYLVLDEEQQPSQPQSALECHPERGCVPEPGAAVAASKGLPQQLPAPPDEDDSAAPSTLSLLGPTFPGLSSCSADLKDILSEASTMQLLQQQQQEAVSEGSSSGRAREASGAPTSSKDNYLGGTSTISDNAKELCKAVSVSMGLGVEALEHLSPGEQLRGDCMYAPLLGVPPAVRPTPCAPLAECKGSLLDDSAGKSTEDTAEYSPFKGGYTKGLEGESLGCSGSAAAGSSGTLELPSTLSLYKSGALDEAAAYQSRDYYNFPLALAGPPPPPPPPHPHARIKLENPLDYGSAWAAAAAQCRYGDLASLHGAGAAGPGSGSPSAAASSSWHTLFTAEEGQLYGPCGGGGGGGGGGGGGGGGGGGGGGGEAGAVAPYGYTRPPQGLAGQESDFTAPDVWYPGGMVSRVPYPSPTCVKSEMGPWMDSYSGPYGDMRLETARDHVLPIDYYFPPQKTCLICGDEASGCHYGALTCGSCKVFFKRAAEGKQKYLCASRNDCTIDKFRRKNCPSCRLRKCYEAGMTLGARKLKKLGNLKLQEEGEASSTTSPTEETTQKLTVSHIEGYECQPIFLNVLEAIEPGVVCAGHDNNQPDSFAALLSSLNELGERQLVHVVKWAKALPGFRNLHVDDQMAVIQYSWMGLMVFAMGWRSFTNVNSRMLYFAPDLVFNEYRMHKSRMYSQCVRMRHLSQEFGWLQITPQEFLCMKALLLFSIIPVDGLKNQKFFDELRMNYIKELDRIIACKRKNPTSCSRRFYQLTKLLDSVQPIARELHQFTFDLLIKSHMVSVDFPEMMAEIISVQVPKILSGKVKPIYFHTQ
From the text: National Center for Advancing Translational Sciences [NCATS]
NIH Chemical Genomics Center [NCGC]
U.S. Environmental Protection Agency [EPA]
National Institutes of Environmental Health Sciences [NIEHS]
National Toxicology Program [NTP]
U.S. Food and Drug Administration [FDA]
Androgen receptor (AR), a nuclear hormone receptor, plays a critical role in AR-dependent prostate cancer and other androgen related diseases. Endocrine disrupting chemicals (EDCs) and their interactions with steroid hormone receptors like AR may cause disruption of normal endocrine function as well as interfere with metabolic homeostasis, reproduction, developmental and behavioral functions. To identify the compounds that inhibit AR signaling, GeneBLAzer AR-UAS-bla-GripTite cell line (Invitrogen, Carlsbad, CA, USA) containing a beta-lactamase reporter gene under control of an Upstream Activator Sequence (UAS) stably integrated into HEK293 cells was used to screen the Tox21 10K compound library.
Tox21 Assay Protocol Summary:
AR-bla cells were dispensed at 2,000 cells/5 uL of assay medium per well into black wall/clear-bottom 1536-well plates using a Multidrop Combi (ThermoFisher Scientific, Waltham, MA) dispenser. After the assay plates were incubated at a 37C and 5% CO2 for 4 hr, 23 nL of compounds dissolved in DMSO, positive controls or DMSO only was transferred to the assay plate by a Pintool station (Kalypsys, San Diego, CA), followed by addition of 1 uL of agonist (R1881) in culture medium using a Bioraptr Flying Reagent Dispenser (FRD) workstation (Beckman Coulter, Indianapolis, IN, USA). The plates were incubated at a 37C and 5% CO2 for 16 h. After 1 uL of LiveBLAzerTM B/G FRET substrate was added using a Bioraptr FRD, the plates were incubated at room temperature for 2 h and fluorescence intensity was measured by an Envision plate reader (PerkinElmer, Shelton, CT).
COc1ccc(S(=O)(=O)N2C(=O)[C@@](c3ccccc3OC)(N3C[C@H](O)C[C@H]3C(=O)N(C)C)c3cc(Cl)ccc32)c(OC)c1 was tested, and the Potency was 17.4 µM (active).
In the case of CN1CCC(=C2c3ccccc3Sc3ccccc32)CC1, the Potency is reported as 26.8 µM (active).
For CCCCCCCCCCCCCCCCOS(=O)(=O)O, the Potency was “inactive”.
For O=CC1CC=CCC1 (stereo not given), the Potency was “inactive”.
In the case of CC(C)CC(=O)C1C(=O)c2ccccc2C1=O, the Potency is reported as 49 µM (active).
With OCCNCc1ccccc1 the Potency was “inactive”.
With CCCn1cnc2c1c(=O)n(CCCCC(C)=O)c(=O)n2C the Potency was “inactive”.
With CCCCCC[C@@H](O)C/C=C\CCCCCCCC(=O)OC the Potency was “inactive”.
Compound O=C(O)CNCC(=O)O has an activity change, negative = inhibition of 0.788% [at 7.04 µM].
With NCc1ccccc1Sc1ccccc1CO the Potency was “inactive”.
C[C@@H](c1ncncc1F)C(O)(Cn1cncn1)c1ccc(F)cc1F (stereo not given in full) was tested, and the Potency was “inactive”.
Cc1nn(C)c(Oc2ccccc2)c1/C=N/OCc1ccc(C(=O)OC(C)(C)C)cc1 was tested, and the Potency was 0.123 µM (active).
With OC(CN1CCC(Cc2ccc(F)cc2)CC1)c1ccc(Cl)cc1 (stereo not given) the Potency was “inactive”.
For CCC(=O)O[C@]1(C(=O)CCl)[C@@H](C)C[C@H]2[C@@H]3CCC4=CC(=O)C=C[C@]4(C)[C@@]3(F)[C@@H](O)C[C@@]21C, the Potency was 7.56 µM (active).
With C/C(=C(\CCOP(=O)(O)O)SC(=O)c1ccccc1)N(C=O)Cc1cnc(C)nc1N the Potency was “inactive”.
COc1ccc(-c2nc3ccc(C4=NNC(=O)CC4C)cc3[nH]2)cc1 (stereo not given) was tested, and the Potency was 19 µM (active).
CC(=O)NO was tested, and the Potency was “inactive”.
With CC(=O)OC[C@H]1O[C@@H](n2ncc(=O)[nH]c2=O)[C@H](OC(C)=O)[C@@H]1OC(C)=O the Potency was 5.35 µM (active).
CCCCCCCCCc1ccc(OCCOCCO)cc1 was tested, and the Potency was 5.35 µM (active) and 4.6 µM (active).
CCO[C@H](Cc1ccc(OCCc2ccc(OS(C)(=O)=O)cc2)cc1)C(=O)O was tested, and the Potency was “inactive”.
In the case of CN1CCN(C(c2ccccc2)c2ccccc2)CC1, the Potency is reported as “inactive”.
With CC(COCCO)OCCO (stereo not given) the Potency was “inactive”.
O=C1OC(CN2CCOCC2)CN1/N=C/c1ccc([N+](=O)[O-])o1 (stereo not given) was tested, and the Potency was “inactive”.
With Nc1cccc([N+](=O)[O-])c1 the Potency was “inactive”.
O=[N+]([O-])c1ccc(NCCO)c(OCCO)c1 was tested, and the Potency was “inactive”.

— PubChem BioAssay (Tox21)
Potency is the fitted concentration of half-maximal effect.
